Our source for the growth values is PubChem BioAssay (NCI).

Test systems include HCT-15 colon; HT29 colon; SNB-75 CNS; SNB-19 CNS; U251 CNS; PC-3 prostate; SK-MEL-5 melanoma; UACC-62 melanoma; LOX IMVI melanoma; SK-MEL-28 melanoma; SK-MEL-2 melanoma; EKVX NSCLC; SN12C renal; UO-31 renal; TK-10 renal; ACHN renal; CAKI-1 renal; A498 renal; CCRF-CEM leukemia; MOLT-4 leukemia.
What all share (experiment): NCI-60 one-dose screen, 48 h (100 = growth as untreated, 0 = no growth, -100 = all killed)
Holding throughout (conditions): 10 µM unless noted

This is part of a sample that, as a whole, favours compounds with a hit. Of some 83,000 tested, about 20% had one in any assay.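 Step 1: grow cells in 96-well plates. Step 2: add test compound at a single concentration. Step 3: incubate 48 h. Step 4: record percent growth.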 A number with no mark means an inactive call. Calls of active or inactive are those of the source. How the source made its calls: active means growth percent below 10; inactive means the rest.

Take `Cn1cc(C2=C(c3cccc4ccccc34)C(=O)NC2=O)c2cc(Br)ccc21`: the growth in the assay on HCT-15 colon is 91.3%; in the assay with HT29 colon, 90.5%; in the assay on SNB-75 CNS, 37.9%; with SNB-19 CNS, 108%; with U251 CNS, 91.7%; in the assay on PC-3 prostate, 97.3%. Also, the growth is 93.5% with SK-MEL-5 melanoma; 112% with UACC-62 melanoma; 89.8% in the assay with LOX IMVI melanoma; 111% with SK-MEL-28 melanoma; 111% in the assay on SK-MEL-2 melanoma; 88.5% with EKVX NSCLC. Also, the growth in the assay on SN12C renal is 95.2%; in the assay with UO-31 renal it was 80.8%; in the assay with TK-10 renal, 101%; in the assay with ACHN renal it was 80.6%; in the assay with CAKI-1 renal, 69.2%; in the assay on A498 renal, 69.8%. Further, the growth in the assay on CCRF-CEM leukemia is 84%; with MOLT-4 leukemia, 77.1%.
In the case of `COC(=O)c1[nH]nc(OC)c1C1(C(C#N)c2nc3ccccc3s2)CCCc2ccccc21` (stereo not given), the growth with HCT-15 colon was 102%; in the assay on HT29 colon, 95.8%; with SNB-75 CNS, 86.4%; in the assay on SNB-19 CNS, 96.7%; in the assay on U251 CNS, 96.5%; in the assay with PC-3 prostate it was 79.5%. Besides, the growth with SK-MEL-5 melanoma was 97.8%; with UACC-62 melanoma it was 79.6%; in the assay with LOX IMVI melanoma, 95%; in the assay with SK-MEL-28 melanoma, 78.9%; in the assay on SK-MEL-2 melanoma, 88.7%; in the assay with EKVX NSCLC, 88.5%. Besides, the growth with SN12C renal is 86%; with UO-31 renal, 72.4%; in the assay with TK-10 renal, 139%; in the assay with ACHN renal, 89.1%; with CAKI-1 renal, 94.5%; in the assay on A498 renal it was 109%. Moreover, the growth is 96.5% in the assay on CCRF-CEM leukemia and 102% with MOLT-4 leukemia.
As for `Cc1ccc(C(=O)N(CCCN)[C@@H](c2nc3cc(Cl)ccc3c(=O)n2Cc2ccccc2)C(C)C)cc1`, the growth in the assay with HCT-15 colon is -50% (active); with HT29 colon, 0.611% (active); with SNB-75 CNS, -18.7% (active); in the assay on SNB-19 CNS, 5.11% (active); in the assay on U251 CNS, -65% (active); in the assay on PC-3 prostate it was 16.4%. Moreover, the growth was -94.2% (active) with SK-MEL-5 melanoma; -79.6% (active) in the assay on UACC-62 melanoma; -90% (active) in the assay on LOX IMVI melanoma; -31% (active) in the assay on SK-MEL-28 melanoma; -43% (active) in the assay with SK-MEL-2 melanoma; -7.16% (active) in the assay on EKVX NSCLC. In addition, the growth with SN12C renal is -15.6% (active); in the assay on UO-31 renal it was 5.01% (active); in the assay on TK-10 renal it was -33.5% (active); with ACHN renal, -28.3% (active); with CAKI-1 renal, 4.04% (active); in the assay on A498 renal, -4.18% (active). Further, the results for the growth with CCRF-CEM leukemia and with MOLT-4 leukemia were 1.72% (active) and -29.3% (active), respectively.
As for `COc1ccc(C/C(C)=C(/c2ccc(OCCN3CCCCCC3)cc2)c2ccc(OC(=O)c3ccccc3)cc2)cc1`, the growth in the assay on HCT-15 colon is 100%; in the assay with HT29 colon, 89.9%; in the assay with SNB-75 CNS, 110%; in the assay on SNB-19 CNS, 102%; in the assay on U251 CNS, 107%; in the assay on PC-3 prostate, 101%. Further, the growth is 109% with SK-MEL-5 melanoma; 99.1% in the assay with UACC-62 melanoma; 90.7% in the assay on LOX IMVI melanoma; 106% in the assay with SK-MEL-28 melanoma; 97.4% in the assay with SK-MEL-2 melanoma; 93% in the assay on EKVX NSCLC. Further, the growth in the assay on SN12C renal was 97.4%; with UO-31 renal, 88.4%; with TK-10 renal, 97.2%; with ACHN renal, 99.6%; in the assay on CAKI-1 renal it was 104%; with A498 renal, 120%. Besides, the growth in the assay on CCRF-CEM leukemia was 93%; with MOLT-4 leukemia, 77%.
Take `N=c1ccccn1CCO`: the growth in the assay with HCT-15 colon is 87%; in the assay on HT29 colon, 97.3%; in the assay on SNB-75 CNS, 113%; in the assay with SNB-19 CNS it was 93.5%; with U251 CNS it was 109%; with PC-3 prostate, 92.7%. For the same molecule, the growth with SK-MEL-5 melanoma was 104%; in the assay on UACC-62 melanoma, 98.1%; in the assay on LOX IMVI melanoma, 104%; in the assay on SK-MEL-28 melanoma, 108%; in the assay with SK-MEL-2 melanoma it was 104%; in the assay on EKVX NSCLC it was 121%. The growth in the assay on SN12C renal is 98.1%; with UO-31 renal it was 85.4%; in the assay with TK-10 renal it was 109%; in the assay on ACHN renal, 102%; in the assay with CAKI-1 renal it was 106%; in the assay on A498 renal, 89.9%. Further, the growth is 102% with CCRF-CEM leukemia and 93.4% in the assay with MOLT-4 leukemia.
In the case of `Nc1nc(Nc2ccc(F)cc2)nn1C(=O)c1cc(Cl)ccc1Cl`, the growth with HCT-15 colon was 69.1%; in the assay on HT29 colon, 70.8%; with SNB-75 CNS, 76.7%; in the assay on SNB-19 CNS, 65.8%; in the assay on U251 CNS it was 76.1%; in the assay on PC-3 prostate, 75.6%. Further, the growth in the assay with SK-MEL-5 melanoma is 87%; with UACC-62 melanoma it was 60.8%; with LOX IMVI melanoma, 48.4%; with SK-MEL-28 melanoma, 86%; in the assay with SK-MEL-2 melanoma, 97.3%; in the assay on EKVX NSCLC, 99.7%. Besides, the growth is 68% in the assay on SN12C renal; 64.7% with UO-31 renal; 104% in the assay on TK-10 renal; 58.9% in the assay on ACHN renal; 51.6% with CAKI-1 renal; 68.4% in the assay on A498 renal. The values for the growth in the assay on CCRF-CEM leukemia and in the assay with MOLT-4 leukemia were 60.4% and 75.4%, respectively.
As to `Nc1ccc(-c2ccc(N)c(Br)c2)cc1Br`, the growth was 29.3% in the assay with HCT-15 colon; 32% with HT29 colon; 29.8% with SNB-75 CNS; 52.4% in the assay on SNB-19 CNS; 45.6% in the assay with U251 CNS; 57.4% in the assay with PC-3 prostate. The growth in the assay on SK-MEL-5 melanoma was 45.8%; with UACC-62 melanoma, 33.5%; with LOX IMVI melanoma, 40.3%; in the assay with SK-MEL-28 melanoma, 58.4%; with SK-MEL-2 melanoma, 44%; in the assay on EKVX NSCLC, 59%. For the same molecule, the growth in the assay with SN12C renal was 45.7%; with UO-31 renal, 35%; in the assay with TK-10 renal it was 75.6%; with ACHN renal it was 76.5%; in the assay on CAKI-1 renal, 50.3%; in the assay with A498 renal it was 74.5%. Moreover, the growth with CCRF-CEM leukemia was 19.6%; in the assay with MOLT-4 leukemia, 27.2%.
